Compound activity deposited in PubChem by National Center for Advancing Translational Sciences (NCATS).
Hits are enriched below; roughly 19% of the tested compounds scored in any of these assays.
RORg inh = ROR gamma (mouse) transcription inhibition | P51450 | Drosophila S2 Gal4-RORgamma UAS-luciferase reporter, 20 h | Potency, µM (doses to about 53.6 µM), usual class: inhibitors | 5.4% of 310,000 active | AID 2551; note: nearly all actives have a fitted effect of over 60% in size
Target sequence (P51450 whole entry, looked up, the tested form may be a part): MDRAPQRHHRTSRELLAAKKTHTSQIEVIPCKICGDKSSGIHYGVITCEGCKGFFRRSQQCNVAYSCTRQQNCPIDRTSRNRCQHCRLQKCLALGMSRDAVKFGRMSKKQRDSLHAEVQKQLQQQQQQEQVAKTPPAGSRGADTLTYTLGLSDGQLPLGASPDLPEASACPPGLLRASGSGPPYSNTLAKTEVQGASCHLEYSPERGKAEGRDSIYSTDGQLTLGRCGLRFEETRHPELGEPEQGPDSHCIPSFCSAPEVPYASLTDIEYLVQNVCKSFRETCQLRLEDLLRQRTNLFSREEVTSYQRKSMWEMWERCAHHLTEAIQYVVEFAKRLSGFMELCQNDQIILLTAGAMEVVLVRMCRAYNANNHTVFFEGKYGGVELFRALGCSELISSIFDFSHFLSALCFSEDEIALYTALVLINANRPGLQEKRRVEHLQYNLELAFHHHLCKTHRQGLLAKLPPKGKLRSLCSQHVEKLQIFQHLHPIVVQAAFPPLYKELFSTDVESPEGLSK
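Stable Schneider cell line, Gal4 DNA-binding domain fused to ROR gamma, UAS-luciferase. Cmpd 1 hr RT → CuSO4 700 uM final → 20 hr RT → luciferase reagent 10 min → luminescence.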
DT40 TDP1 no CPT = qHTS for Inhibitors of human tyrosyl-DNA phosphodiesterase 1 (TDP1): qHTS in cells in absence of CPT; DT40 Tdp1-/- hTDP1 cells, no CPT, ATP luminescence, 48 h; Potency, µM (highest dose often 46.2 µM), most hits filed as inhibitors; 15% of 420,000 active; note: nearly all actives have a fitted effect of over 55% in size
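Camptothecin absent (DMSO only). Human TDP1-complemented DT40 knockout cells, 400 cells/well, 37 °C for minimum 48 hr; ATP measured via CellTiter-Glo, 30 min dark incubation, luminescence.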
Gal4-VP16 FLuc = counter-screen for ROR gamma inhibitors: Gal4-VP16 reporter; Drosophila S2 Gal4-VP16 UAS-luciferase, luminescence, 20 h; Potency, µM (titrated, usually from 53.6 µM), actives largely listed as inhibitors; 3.5% of 310,000 active; AID 2546;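 note: Gal4-VP16 expression switched on by copper sulfate through the metallothionein promoter; nearly all actives have a fitted effect of over 50% in size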
TDP1 block = inhibitors of human tyrosyl-DNA phosphodiesterase TDP1; Q9NUW8; recombinant TDP1, AlphaScreen DNA substrate cleavage; Potency, µM (doses to about 130 µM), actives largely listed as inhibitors; 0.28% of 350,000 active; AID 485290; note: nearly all actives have a fitted effect of over 40% in size
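Signal: AlphaScreen proximity between streptavidin donor and anti-FITC acceptor beads on intact substrate. Reaction: Tdp1 1 nM, substrate 15 nM final, 5 min RT after 15 min compound preincubation.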
DT40 TDP1 CPT = growth inhibition of DT40 Tdp1-/-;hTDP1 cells with camptothecin (screen for TDP1 inhibitors). chicken DT40 Tdp1-/-;hTDP1 cells + 20 nM CPT, ATP luminescence, 48 h. Potency, µM (doses to about 46.2 µM), actives largely listed as inhibitors. 12% of 420,000 active. AID 686979; note: nearly all actives have a fitted effect of over 55% in size
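Chicken DT40 Tdp1-/- cells complemented with human TDP1, 400 cells/well, exposed to compounds plus 20 nM camptothecin for at least 48 h at 37 C; viability read as ATP content by CellTiter-Glo luminescence.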
Numbers stand for hits; n = inactive; u = inconclusive; x = no result shown; [ ] = remark or other dose. Calls come from the whole dose curve; as a rule, active = well fitted curve in the direction sought with a large enough effect; inconclusive = small, poorly fitted or top-dose-only effect, or another doubt; inactive = no such curve, though single readings can be large; an effect the other way counts as inactive or inconclusive.

SMILES | RORg inh | DT40 TDP1 no CPT | Gal4-VP16 FLuc | TDP1 block | DT40 TDP1 CPT
CCCCN(CCCC)CC(O)CN(c1cc([N+](=O)[O-])ccc1OC)S(=O)(=O)c1ccccc1 (centres undefined) | n | 15µM | n | n | u
CC(C)(C)C(=O)/C=c1\[nH]c(=O)/c(=C\c2ccc(C#N)cc2)s1 | u | u | u | n | u
CC(=O)NC(c1cccc([N+](=O)[O-])c1)c1ccc2cccnc2c1O (centres undefined) | 1.4µM | 1µM | 2µM | n | 2.6µM
COc1ccc(N2CCN(c3cc(C)nc4nc(-c5ccc(C)cc5)nn34)CC2)cc1 | x | n | x | n[12.3 µM] | n
COc1cc(C(=O)Nc2nc3ccccc3[nH]2)ccc1OC(F)F | 5µM | 15µM | 7.9µM | n | 21µM
COc1ccc(/C=C2\Sc3ccc(C(=O)N4CCN(Cc5ccccc5)CC4)cc3N(C)C2=O)cc1OC | n | 3.26µM | n | n | 5.17µM
CN(Cc1ccccc1)S(=O)(=O)c1ccc(OCC(=O)NCc2cccnc2)cc1 | u | n | n | n | n
Nc1cc(=O)[nH]c(SCC(=O)Nc2ccc([N+](=O)[O-])cc2)n1 | n | n | n | n | n
COc1ccccc1CNC(=S)NCCc1ccccc1 | 2.5µM | n | u | n | n
Cc1nn(-c2ccccc2)nc1C(=O)Nc1ccc2[nH]ncc2c1 | n | 20.6µM | n | n | n
CC(=O)Nc1ccc(Nc2nnc(-c3ccc(C)c(S(=O)(=O)NCC4CCCO4)c3)c3ccccc23)cc1 (centres undefined) | n | n | n | n | n
CCOc1ccc(NC(=O)c2cc(S(=O)(=O)N3CCOCC3)cn2C)cc1 | n | n | n | x | n
Nc1ncnc(Sc2ccccc2)c1[N+](=O)[O-] | 10µM | n | u | n | n
O=C(Nc1nccs1)c1cc2c(s1)-c1ccccc1OC2 | 5µM | u | 4.5µM | n | u
O=C(CSc1nnc(NC(=O)c2ccc3c(c2)OCO3)s1)NCc1ccco1 | 13µM | n | u | n | n
COc1cc2c(cc1OC)CN(C(=O)CSc1nc(C)cc(C)c1C#N)CC2 | n | 20.6µM | n | n | 23.1µM
Cc1ccccc1NC(=O)c1ccc(CN2CCC(Cc3ccccc3)CC2)cc1 | n | 21µM | n | n | u
Cc1ccc(SCCNC(=O)c2ccccc2F)cc1 | n | u | n | x | n
O=C(Cc1cccs1)NNC(=S)NCc1ccc(Cl)cc1 | 4µM | n | n | n | n
O=C(COc1ncnc2cc([N+](=O)[O-])ccc12)NC1CCCCC1 | n | n | n | n | n
Cc1cc(C(F)F)n2nc(C(=O)Nc3cccc(C(F)(F)F)c3)nc2n1 | n | n | n | n | n
O=[N+]([O-])c1ccc(O)c(/C=N\N=C2c3ccccc3-c3ccccc32)c1 | n[10 µM] | 11.6µM | u | n | 23.1µM
COc1ccc(N2C(=O)CSC2c2ccc3c(c2)OCO3)cc1 (centres undefined) | n | n | n | n | n
NS(=O)(=O)c1ccc(-c2ccc(/C=C3\C(=O)Nc4ccccc43)o2)cc1 | n | x | n | x | x
COc1ccc(-c2noc(CC(=O)Nc3cc(OC)ccc3OC)n2)cc1 | x | 16µM | x | n | 23µM
SMILES | RORg inh | DT40 TDP1 no CPT | Gal4-VP16 FLuc | TDP1 block | DT40 TDP1 CPT
O=C(Nc1ccc(Cl)c(C(F)(F)F)c1)C1Cc2c(-c3ccc4c(c3)OCO4)ccnc2O1 (centres undefined) | x | u | x | x | 23µM
Cc1ccccc1NC(=S)N(CCc1c(C)[nH]c2ccc(F)cc12)Cc1ccncc1 | n | u | n | n | n
O=C(OCC(=O)c1ccc[nH]1)c1ccc(Cl)c(Cl)c1 | x | n | x | n | n
Cc1sc2ncnc(N3CCC(C(=O)N(C)CC(=O)Nc4ccccc4Br)CC3)c2c1C | n | u | n | n | u
O=C(OCc1ccccc1)C1CCCN1C(=O)c1ccccc1[N+](=O)[O-] (centres undefined) | n | 16.4µM | n | n | 14.6µM
Cc1nnnn1/C(=C\c1ccccc1)C(=O)OCC(=O)NC1CCCCC1 | x | 15µM | x | n[0.505 µM] | 13µM
COc1ccc(/C=C/C(=O)c2cc(Cl)ccc2O)c(OC)c1 | n | u | n | x | u
Cc1nc(SCc2ccccc2C#N)n[nH]1 | n | n | n | x | n
CCN(Cc1ccccc1)C(=O)c1nn(-c2ccc(OC)cc2)c(=O)c2c1c1ccccc1n2C | n | 23µM | u | n | 12µM
CCOc1ccc(NC(=O)CC2C(=O)N(c3ccccc3)C(=O)N2Cc2cccc(OC)c2)cc1 (centres undefined) | x | 21µM | x | n | 10µM
COC(=O)c1ccc(-c2ccco2)n1Cc1nc(-c2ccc(OC)c(OC)c2)oc1C | n | 16µM | n | n | 23µM
CCN1CCN(C(=O)/C=C/c2ccc(OC)cc2)CC1 | x | n | x | n | n
COCCOC(=O)c1c(C)oc2ccc(NS(=O)(=O)c3cccs3)cc12 | n | n | n | n | n
O=C(NCc1cccs1)C1CCCN1C(=O)Nc1ccccc1Cl (centres undefined) | n | 23.1µM | n | x | n
CC1CCN(c2ncnc3c2c(-c2ccccc2)cn3-c2ccc(Br)cc2)CC1 | x | n | x | n | n
Cc1cc(=O)[nH]c(SCC(=O)Nc2nc(-c3ccccc3)c(-c3ccccc3)o2)n1 | n | n | n | n | n
C#CC[N+](C)(C)CCCCCCCCCCCC | u | 0.65µM | 11µM | n | 1.3µM
COc1cc(OC)cc(C2=Cc3ccc(OC)cc3C(CC(C)=O)N2c2ccc(C#CC3(N)CCCCC3)cc2)c1 (centres undefined) | x | 26µM | x | x | 5.2µM
CC(=O)c1cc(-c2ccccc2)n(CC(=O)NC2CCCCCC2)c1C | x | u | x | n | u
COc1cccc(/C=N/NC(=O)c2oc3nc(-c4ccccc4)cc(-c4ccco4)c3c2N)c1 | n | 13µM | n | x | n
COc1ccc(-c2nn(-c3ccc(F)cc3)c3c2cnc2ccc(F)cc23)cc1OC | x | n | x | n | n
COc1ccc2oc(C(=O)NC(C)(C)C)c(C)c2c1 | u | n | n | n | u
COc1ccccc1C(=O)NCC(=O)N/N=C/c1cc(Br)ccc1OC(=O)/C=C\c1ccco1 | 3.55µM | u | 7.08µM | n | u
N#CC1=C(N)C(C#N)(C#N)[C@H](c2ccncc2)[C@H]2CC3(CC=C12)OCCO3 | u | n | n | n | u
CC(C(=O)Nc1ccccc1-c1ccccc1)N(C)Cc1nc2ccccc2c(=O)[nH]1 (centres undefined) | 14.1µM | 20.6µM | n | n | 13µM
